Results on 40 sequences are retold here after the supplement of paper PMC6555819.

One experiment relates to RARg homodimer (NR concentration 270 nM). Kind of experiment: PBM binding z-score (relative to random genomic background probes); higher = stronger binding; sequences stand for … in GC…GCGATTGACAGCGTAGAATGAAGG
The method, boiled down: (§1)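 Scanned fluorescence from custom Agilent 4×180K protein-binding microarrays was regression-normalized. Binding z-scores use random background probes as reference. Ligand-free nuclear receptor dimers were incubated on the arrays for 1 h and detected with antibodies against each partner (one per run).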
The sequence TCTCGGAGAACACGAAAGGTCAGAGCTCGACATC showed a PBM binding z-score of 3.24.

In turn, CCTCGGAGGACAACAGGACGTCAGAGCTGCCAGA registered a PBM binding z-score of 1.12.

For the sequence ACTCGGAGGACATAGGTCAGAGCTACGCCAGTGA, the PBM binding z-score amounted to 2.28.

In turn, TCTGCTAGTTCAACGATGGTCAGCTAATCTGCTA yielded a PBM binding z-score of 1.03.

GCTCGGAGGAGAAGGTCAGAGCTTTGTCCGTAGA came in with a PBM binding z-score of 2.28.

As to TCAGACACGTGAAGGTAACTCAGGTACGCAGTCG, the PBM binding z-score is 0.219.

CTTCCAAGGTCAAAGGTCAGTGAAGAGATGACGG came in with a PBM binding z-score of 8.01.

The sequence AGAACGCGGGCAATGAGTTGATAGCACGGGTGGC had a PBM binding z-score of 0.194.

Consider AATACAGGGACACTAGGCCAGAGTAGGTACGAAT, for which the PBM binding z-score came to 0.984.

ATCGAAAGGTCGACGAGGTGAGTATCCACCGTTT yielded a PBM binding z-score of 4.03.

Regarding AGAATGAGGATACCAAAGATCAGGGAAACGCTTG, the PBM binding z-score came to 0.437.

CCTTACGGGCCACTGACAGGTTATAGCATTTGGA: the PBM binding z-score came to 0.737.

Sequence CCTCGGAGGACAACACGAGGTCAGAGCTGCCAGA displayed a PBM binding z-score of 3.22.

CGAACTAGGGCAGAACAGGACAGTGAAGGATGAT showed a PBM binding z-score of 0.757.

ATCTCTAGGTAAAGATAGTTCATTGAATGCAAAT returned a PBM binding z-score of 0.983.

Consider CATACAGGGTCAGCTAAGCCAGAGTAGGGACGGC, for which the PBM binding z-score worked out at 4.37.

On to GCTATTCGTTGAAAGGGCAACCGAATGATTCTCG, for which the PBM binding z-score worked out at 1.21.

Take CAAACTAGGTCACCGGAAGCTCAAAGTCCGCATG: the PBM binding z-score amounted to 5.66.

ATCGTAAGGTCGACGAGGTGAGTATACACCGTTT gave a PBM binding z-score of 3.23.

TGAATGAGGTTATAATATCAGGGAACGTTGCAAA had a PBM binding z-score of 1.12.

In turn, CCTACTGGGCCATCAGGTCCTTGATATCAACGTT yielded a PBM binding z-score of 0.0919.

TCTATTAGTTGATTGGGGCAACCGAAACAGCGGA yielded a PBM binding z-score of 0.336.

Turning to ATCACTAGGTAAAGATAGTTCAGTGAATGCAAAT, the PBM binding z-score was 0.795.

Regarding CCGAGTAGGTAATGGGGCATTCAGGCAACGGTGA, the PBM binding z-score turned out to be 0.0893.

TCATATAGGTTAACAGGTGAAAGTCCGTAAGTTA returned a PBM binding z-score of 1.57.

Take TTACCAAGGTGAAAGTTCGTTGATGCACGCCTTG: the PBM binding z-score is 1.2.

CCTCAAAGTTCAACTAAGGTAACGTAAAGCACGC displayed a PBM binding z-score of 6.74.

In turn, GAGACAGGGTCAGCTAGAGGCCAGAGTATGGAAA returned a PBM binding z-score of 4.77.

Turning to ATATGTAGGTTATCGGGGCATTCAGTTTGCGCAT, the PBM binding z-score was 1.24.

Take CCTACTGGGCCATCAGGTTATTGATATCAACGTT: the PBM binding z-score was found to be 0.522.

Sequence ATATGTAGGTTAGATCCGGGTCATTCAGGCTATG came in with a PBM binding z-score of 1.63.

For the sequence AGTCAAGGTTCAGGACGAGGTAACGTAAAGCACG, the PBM binding z-score worked out at 2.41.

In the case of TCATATAGGTAAAAGGTGAAAGACGGTGTGGTAA, the PBM binding z-score stood at 0.857.

On to AGAACGAGGGCACGCTGAGTTAATAGCAGAGTAG, for which the PBM binding z-score turned out to be 2.41.

Turning to GCAGACAGGTGAAACGCAGGTATCTCAGGGTGGC, the PBM binding z-score worked out at 0.315.

ACTAGCAGGCCAAGGGACACTCAAGATTAGTCCG registered a PBM binding z-score of 0.835.

ACTATGAGTTGAGACGAGGGCAACCGATAGGTTG: the PBM binding z-score was found to be 1.14.

GGAACGAGGGCATTCGGGTTGATAGCATGGCGAT registered a PBM binding z-score of 1.55.

The sequence TTACCACGGTGAAAGGTCGTTGATGCACGCCTTG had a PBM binding z-score of 1.01.

The sequence GCTATTAGTTGAACGGGCAACCGAATGATTCTCG displayed a PBM binding z-score of 0.229.

The test system of the next experiment is RXRa DBDmut IVT, anti-RXR (DBD mutation: RXRa K156A/R161A, NR concentration 90 nM). The description is as above. The method, boiled down: as §1
TCTCGGAGAACACGAAAGGTCAGAGCTCGACATC registered a PBM binding z-score of 0.702.

For CCTCGGAGGACAACAGGACGTCAGAGCTGCCAGA, the PBM binding z-score was 0.0264.

Regarding ACTCGGAGGACATAGGTCAGAGCTACGCCAGTGA, the PBM binding z-score came to 0.527.

On to TCTGCTAGTTCAACGATGGTCAGCTAATCTGCTA, for which the PBM binding z-score amounted to 1.32.

Turning to GCTCGGAGGAGAAGGTCAGAGCTTTGTCCGTAGA, the PBM binding z-score was -0.281.

The sequence TCAGACACGTGAAGGTAACTCAGGTACGCAGTCG registered a PBM binding z-score of 1.06.

Consider CTTCCAAGGTCAAAGGTCAGTGAAGAGATGACGG, for which the PBM binding z-score is 3.91.

As to AGAACGCGGGCAATGAGTTGATAGCACGGGTGGC, the PBM binding z-score is -0.0914.

AATACAGGGACACTAGGCCAGAGTAGGTACGAAT: the PBM binding z-score was found to be 0.0578.

ATCGAAAGGTCGACGAGGTGAGTATCCACCGTTT gave a PBM binding z-score of 1.27.

The sequence AGAATGAGGATACCAAAGATCAGGGAAACGCTTG had a PBM binding z-score of -0.419.

For the sequence CCTTACGGGCCACTGACAGGTTATAGCATTTGGA, the PBM binding z-score was -0.085.

The sequence CCTCGGAGGACAACACGAGGTCAGAGCTGCCAGA displayed a PBM binding z-score of 0.871.

Regarding CGAACTAGGGCAGAACAGGACAGTGAAGGATGAT, the PBM binding z-score was determined as 0.0235.

ATCTCTAGGTAAAGATAGTTCATTGAATGCAAAT showed a PBM binding z-score of 0.467.

CATACAGGGTCAGCTAAGCCAGAGTAGGGACGGC registered a PBM binding z-score of 1.77.

On to GCTATTCGTTGAAAGGGCAACCGAATGATTCTCG, for which the PBM binding z-score came to 0.319.

CAAACTAGGTCACCGGAAGCTCAAAGTCCGCATG registered a PBM binding z-score of 1.98.

With ATCGTAAGGTCGACGAGGTGAGTATACACCGTTT, the PBM binding z-score was determined as 1.37.

Sequence TGAATGAGGTTATAATATCAGGGAACGTTGCAAA registered a PBM binding z-score of 0.98.

Take CCTACTGGGCCATCAGGTCCTTGATATCAACGTT: the PBM binding z-score was -0.586.

With TCTATTAGTTGATTGGGGCAACCGAAACAGCGGA, the PBM binding z-score is 1.34.

In the case of ATCACTAGGTAAAGATAGTTCAGTGAATGCAAAT, the PBM binding z-score is -0.617.

As to CCGAGTAGGTAATGGGGCATTCAGGCAACGGTGA, the PBM binding z-score is -0.575.

TCATATAGGTTAACAGGTGAAAGTCCGTAAGTTA registered a PBM binding z-score of 1.53.

As to TTACCAAGGTGAAAGTTCGTTGATGCACGCCTTG, the PBM binding z-score was 1.14.

CCTCAAAGTTCAACTAAGGTAACGTAAAGCACGC yielded a PBM binding z-score of 4.41.

For GAGACAGGGTCAGCTAGAGGCCAGAGTATGGAAA, the PBM binding z-score came out at 1.03.

The sequence ATATGTAGGTTATCGGGGCATTCAGTTTGCGCAT came in with a PBM binding z-score of 1.35.

Regarding CCTACTGGGCCATCAGGTTATTGATATCAACGTT, the PBM binding z-score was -0.157.

For the sequence ATATGTAGGTTAGATCCGGGTCATTCAGGCTATG, the PBM binding z-score was 0.691.

AGTCAAGGTTCAGGACGAGGTAACGTAAAGCACG came in with a PBM binding z-score of 2.61.

Regarding TCATATAGGTAAAAGGTGAAAGACGGTGTGGTAA, the PBM binding z-score turned out to be 1.7.

On to AGAACGAGGGCACGCTGAGTTAATAGCAGAGTAG, for which the PBM binding z-score amounted to 1.8.

For the sequence GCAGACAGGTGAAACGCAGGTATCTCAGGGTGGC, the PBM binding z-score was -0.484.

Sequence ACTAGCAGGCCAAGGGACACTCAAGATTAGTCCG gave a PBM binding z-score of -0.24.

For ACTATGAGTTGAGACGAGGGCAACCGATAGGTTG, the PBM binding z-score worked out at 0.701.

On to GGAACGAGGGCATTCGGGTTGATAGCATGGCGAT, for which the PBM binding z-score turned out to be 3.18.

Consider TTACCACGGTGAAAGGTCGTTGATGCACGCCTTG, for which the PBM binding z-score stood at 0.51.

For the sequence GCTATTAGTTGAACGGGCAACCGAATGATTCTCG, the PBM binding z-score stood at 0.557.
